GPR151 ag – activates the human receptor GPR151; AID 1508602; PathHunter beta-arrestin GPR151 cells, luminescence; Q8TDV0; 650,000 tested, 1% active; activation, % at 11.2 µM; in the data active means activation above about 4.9%;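 further: 0% = median of compound wells and 100% = cells with positive control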
Target sequence (Q8TDV0 whole entry, looked up): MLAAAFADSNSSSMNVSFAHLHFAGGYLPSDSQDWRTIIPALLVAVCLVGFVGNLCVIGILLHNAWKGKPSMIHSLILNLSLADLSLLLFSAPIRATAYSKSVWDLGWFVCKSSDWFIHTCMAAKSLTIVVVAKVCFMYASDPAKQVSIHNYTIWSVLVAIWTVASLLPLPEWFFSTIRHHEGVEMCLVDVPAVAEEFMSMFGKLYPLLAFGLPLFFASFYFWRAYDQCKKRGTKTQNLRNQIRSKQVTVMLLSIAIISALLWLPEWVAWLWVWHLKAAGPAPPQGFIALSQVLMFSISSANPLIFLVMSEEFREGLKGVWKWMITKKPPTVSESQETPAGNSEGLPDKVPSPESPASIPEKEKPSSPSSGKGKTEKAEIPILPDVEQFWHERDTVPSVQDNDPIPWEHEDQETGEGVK
TEAD-YAP block – TEAD-YAP interaction inhibition; HEK-TIYL cells, TEAD-Gal4/YAP UAS-luciferase luminescence; inhibition, % at 9.12 µM; 640,000 tested, 1.4% active; in the data active means inhibition above about 32%;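 further: 0% = median of test compound wells and 100% = reference inhibitor wells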
MITF inh – blocks human microphthalmia-associated transcription factor. O75030. AlphaScreen MITF homodimerization, bead proximity signal. inhibition, % at 2.6 µM. 650,000 tested, 0.91% active. AID 1259374; in the data active means inhibition above about 50%;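 further: 0% = vehicle wells with protein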
FBW7 act – activators of human E3 ligase FBW7 | Q969H0 | AlphaScreen FBW7–phospho-cyclin E peptide binding, activator screen | normalized activity (activation), % at 26.1 µM | 650,000 tested, 0.13% active | AID 1259310; in the data active means normalized activity above about 1.9%;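 further: purified mutant Fbw7 with reduced substrate affinity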
GPR151 conf act – confirmation of human GPR151 activators; shares compounds with GPR151 ag; GPR151 PathHunter beta-arrestin cells, luminescence, 90 min; % of EA-reagent control over plate median; activation, % at 11.2 µM; 6,700 tested, under 10 active;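 active means mean percent activation across replicates above the confirmation screen cutoff of 4.91%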
GPR119 ag – GPR119 activation, counter-screen for GPR151 activators; GPR119 PathHunter beta-arrestin cells, luminescence, 90 min; 0 = compound-well median, 100 = enzyme-acceptor control; AID 1508611; shares compounds with GPR151 ag; 6,700 tested, 0.3% active; activation, % at 11.2 µM;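 active means mean percent activation in the counterscreen above 29.09%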;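 further: counterscreen on off-target GPR119 to flag nonselective hits from the GPR151 activator screen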
Starred values were filed as active, the others as inactive; ! = not active in a repeat. Sampled rows, rich in hits. Any-hit rate of the full collection: about 3.5%.

Cc1cc(C)c(OCC(=O)N/N=C/c2ccccc2O)c(C)c1 was read as GPR151 ag 1, TEAD-YAP block -4, MITF inh 0 and FBW7 act 0.
For COc1ccc(-c2csc(NC(=O)c3ccc(C)o3)n2)cc1 the results were GPR151 ag 9.6*, TEAD-YAP block 0, MITF inh 10, FBW7 act 0, GPR151 conf act 0 and GPR119 ag 12.
For COC(=O)c1cc(-c2ccccc2)sc1NC(=O)CN1C(=O)c2ccccc2C1=O the results were GPR151 ag 15*, TEAD-YAP block 5, MITF inh 6, FBW7 act 0, GPR151 conf act 0 and GPR119 ag 2.
COc1ccc(-c2nnc(SCC(=O)Nc3cccc(Cl)c3C)nc2-c2ccc(OC)cc2)cc1 was read as GPR151 ag 5.8*, TEAD-YAP block 9, MITF inh 2, FBW7 act 0, GPR151 conf act -1 and GPR119 ag -6.
Oc1ccc(CCNc2ccnc(Nc3cnccn3)n2)cc1 was read as GPR151 ag 0, TEAD-YAP block 4, MITF inh 12 and FBW7 act 0.
Screening Cc1nnc2c(N3CCN(C)CC3)nc3ccccc3n12 returned GPR151 ag 2, TEAD-YAP block 0, MITF inh 6 and FBW7 act 0.
Screening Cc1cc(C)nc(Nc2nc(OC(C(F)(F)F)C(F)(F)F)nc(OC(C(F)(F)F)C(F)(F)F)n2)n1 returned GPR151 ag 1, TEAD-YAP block 5, MITF inh 30 and FBW7 act 0.
For CCc1ccccc1N(CC(=O)NCc1ccco1)S(C)(=O)=O the results were GPR151 ag -1, TEAD-YAP block 6, MITF inh 28 and FBW7 act 1.
`Cc1ccc2c(c1)c(=O)c1ccccc1n2CCCC(=O)Nc1ccc(Br)cn1` gave GPR151 ag 17*, TEAD-YAP block 38*, MITF inh -6, FBW7 act 0, GPR151 conf act 0 and GPR119 ag 16.
Screening CC1C(=O)NN=C1C(=O)N/N=C\c1cccc(O)c1 (stereo not drawn) returned GPR151 ag -7, TEAD-YAP block 28, MITF inh 28 and FBW7 act 1.
For COc1ccc(CCNC(=O)c2cnc(N3CCOCC3)s2)cc1 the results were GPR151 ag 0, TEAD-YAP block 4, MITF inh 41 and FBW7 act 0.
Screening O=C(CN1C(=O)c2ccccc2S1(=O)=O)Nc1nc(-c2ccccc2)cs1 returned GPR151 ag 1, TEAD-YAP block 0, MITF inh -8 and FBW7 act 0.
`O=C1c2cccc3c([N+](=O)[O-])ccc(c23)C(=O)N1CCc1ccccc1` gave GPR151 ag 6.9*, TEAD-YAP block 4, MITF inh 14, FBW7 act 0, GPR151 conf act 0 and GPR119 ag 1.
CC(C)(C)c1ccc(-c2n[nH]c(=S)n2-c2ccccc2)cc1 was read as GPR151 ag 5.1*!, TEAD-YAP block 1, MITF inh 13, FBW7 act 0, GPR151 conf act -1 and GPR119 ag -13.
`Cc1ccc(S(=O)(=O)N(C)C(=O)NC(=O)NC(C)(C)C)cc1` gave GPR151 ag 0, TEAD-YAP block -5, MITF inh -9 and FBW7 act 0.
For CCOC(=O)CN1C(=O)COc2ccc(Cl)cc21 the results were GPR151 ag 5.6*, TEAD-YAP block 0, MITF inh -4, FBW7 act 0, GPR151 conf act 0 and GPR119 ag -6.
CC(=O)Nc1ncc(Cc2cc(Cl)ccc2Cl)s1 was read as GPR151 ag 2, TEAD-YAP block 19, MITF inh 3 and FBW7 act 0.
For COc1cc(CN2CCN(Cc3cccc(OC)c3OC)CC2)cc(OC)c1 the results were GPR151 ag 0, TEAD-YAP block 2, MITF inh 27 and FBW7 act -1.
Screening O=C(O)COc1ccc(NC(=O)C(c2ccccc2)c2ccccc2)cc1 returned GPR151 ag 4.9*, TEAD-YAP block -10, MITF inh 10, FBW7 act 0, GPR151 conf act -1 and GPR119 ag -13.
Screening CCOc1ccc(-c2cn(-c3ccc(C)cc3)c(SCC(=O)Nc3ccc(OC)cc3)n2)cc1 returned GPR151 ag -1, TEAD-YAP block 17, MITF inh 4 and FBW7 act 0.
For CCNC(=O)C(=O)NCc1cccs1 the results were GPR151 ag 4.9*, TEAD-YAP block 1, MITF inh 5, FBW7 act 0, GPR151 conf act 1 and GPR119 ag 1.
For CCC(C)c1ccc(C(C)NC(=O)/C=C\C(=O)O)cc1 (stereo not drawn) the results were GPR151 ag 0, TEAD-YAP block -2, MITF inh -20 and FBW7 act 0.
For CCCCOc1nc2ccccc2nc1C(C#N)C(=O)OCC (stereo not drawn) the results were GPR151 ag 5.3*, TEAD-YAP block -7, MITF inh -13, FBW7 act 0, GPR151 conf act 0 and GPR119 ag -4.
For COc1cn2c(cc1=O)C(=O)N(CCNC(=O)CCC1CCCCC1)CC2 the results were GPR151 ag -2, TEAD-YAP block 12, MITF inh 6 and FBW7 act 1.
`CCC(=O)N1CCC[C@@H]2CN(C(=O)/C=C/c3cccs3)CC[C@H]21` gave GPR151 ag 5.6*, TEAD-YAP block -17, MITF inh -2, FBW7 act 0, GPR151 conf act 0 and GPR119 ag -2.
Screening CCOCCCNC(=O)C(NC(=O)c1ccc(=O)[nH]c1)c1ccccc1 (stereo not drawn) returned GPR151 ag 5.0*, TEAD-YAP block -6, MITF inh 3, FBW7 act 0, GPR151 conf act 1 and GPR119 ag 16.
`CC1(C)CC(=O)C2=C(C1)Nc1cc(C(=O)c3ccccc3)ccc1N1C(=O)c3ccccc3C21` (stereo not drawn) gave GPR151 ag 5.1*, TEAD-YAP block 17, MITF inh 2, FBW7 act 0, GPR151 conf act 1 and GPR119 ag 9.
COc1ccc(N2C(=O)/C(=C/c3ccncc3)SC2=S)c(OC)c1 was read as GPR151 ag -1, TEAD-YAP block -5, MITF inh 6 and FBW7 act 0.
Screening COC(=O)c1ccccc1NC(=O)c1ccc(Cl)c(Cl)c1 returned GPR151 ag 5.1*, TEAD-YAP block 12, MITF inh -4, FBW7 act 0, GPR151 conf act 0 and GPR119 ag -4.

Bioassay records (PubChem BioAssay)
